# PubChem BioAssay (EPA / NIEHS)
# Inconclusive results are not listed. Calls of active or inactive are those of the source. The calls were made as follows: active = hit-call score of the fitted dose curve at least 0.9, where 1 is the maximum; inconclusive = response in the unintended direction; inactive = score below 0.9.
# Columns and labels:
# [1] = NVS_IC_rCaBTZCHL: NovaScreen (NVS) Ion Channel Assay for Calcium Channel, Type L, Benzothiazepine Site (CaBTZCHL) (AID 2283337)
# How it was run: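 Radioligand binding to the benzothiazepine site of L-type Ca channels in rat cortical membranes (cell-free), 1.5 h after dosing; filter-based scintillation counting. Loss of signal relative to DMSO baseline; primary single-concentration screen at 25 uM, actives then run in concentration series.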
# [2] = biological target: bovine Estrogen Receptor (ER), ESR1 (gene 407238) (UniProt P49884); test: NVS_NR_bER: NovaScreen (NVS) Nuclear Receptor Binding Assay for bovine Estrogen Receptor (ER) (AID 2283345);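 also: actives lower the bound radioligand count which means they displace the ER ligand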
# How it was run: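 Displacement of a radioligand from estrogen receptor in bovine uterine membrane preparations; scintillation signal taken at 18 hours, DMSO as baseline. Single-concentration duplicates (25 uM) preceded concentration-response follow-up of actives.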
# [3] = biological target: Estrogen receptor (Homo sapiens) (UniProt P03372); test: NVS_NR_hER: NovaScreen (NVS) Nuclear Receptor Binding Assay for human Estrogen Receptor (ER) (AID 2283348)
# How it was run: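 Radioligand competitive displacement binding to estrogen receptor from MCF7 extract, cell-free; 18 h after dosing, scintillation read-out. Primary screen in duplicate at 25 uM; actives followed up in concentration series; loss of signal vs DMSO.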
# [4] = biological target: rat Peripheral-type Benzodiazepine Receptor (PBR), Tspo (gene 24230) (UniProt P16257); test: NVS_MP_rPBR: NovaScreen (NVS) Membrane Protein Assay for rat Peripheral-type Benzodiazepine Receptor (PBR) (AID 2283335)
# How it was run: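 Radioligand displacement, rat kidney membrane prep, 1 h exposure, filter-based scintillation read; DMSO baseline, loss-of-signal scored. Primary screen at 25 uM in duplicate, actives followed up in concentration series.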
# [5] = biological target: Estrogen receptor (Homo sapiens) (UniProt P03372); test: OT_ER_ERaERa_1440: Odyssey Thera (OT) 24-hour HEK293T Protein-Complementation Assay for Estrogen Receptor-alpha/-alpha Homodimer (AID 2283349);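 also: hits raise fluorescence above DMSO for agonists and antagonists alike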
# How it was run: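 HEK293T cells stably expressing the human ER alpha ligand-binding domain (aa 310-547) as a homodimer PCA were dosed for 24 hours. Fluorescence intensity was read by laser scanning cytometry, and gain of signal was fitted relative to DMSO vehicle.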
# [6] = biological target: Estrogen receptor (Homo sapiens) (UniProt P03372); test: OT_ER_ERaERa_0480: Odyssey Thera (OT) 8-hour HEK293T Protein-Complementation Assay for Estrogen Receptor-alpha/-alpha Homodimer (AID 2283351);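 also: rise in fluorescence from reassembled reporter fragments on ERα LBD homodimer in nucleus or whole cell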
# How it was run: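 HEK293T cells stably expressing the human ERα ligand-binding domain (aa 310-547) as a homodimer PCA were dosed with compound for 8 h. Gain of fluorescence intensity versus DMSO vehicle was read by laser scanning cytometry.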
# [7] = biological target: Estrogen receptor (Homo sapiens) + Estrogen receptor beta (Homo sapiens) (UniProt P03372+Q92731); test: OT_ER_ERaERb_0480: Odyssey Thera (OT) 8-hour HEK293T Protein-Complementation Assay for Estrogen Receptor-alpha/-beta Heterodimer (AID 2283352)
# How it was run: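 Compound added to HEK293T cells carrying split-reporter-tagged ER-alpha and ER-beta LBDs, incubated 8 hours, then imaged by laser scanning cytometer. Signal rise in nucleus, or nucleus and cytoplasm, over vehicle was fitted in the positive direction.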
# [8] = biological target: Estrogen receptor beta (Homo sapiens) (UniProt Q92731); test: OT_ER_ERbERb_0480: Odyssey Thera (OT) 8-hour HEK293T Protein-Complementation Assay for Estrogen Receptor-beta/-beta Homodimer (AID 2283357);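 also: active means signal gain over DMSO baseline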
# How it was run: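 Fluorescence intensity, nuclear for agonists and nuclear plus cytoplasmic for antagonists, was quantified by laser scanning cytometry versus vehicle after 8 h treatment. The cells were HEK293T stably carrying ER beta LBD fragment-complementation partners.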
# [9] = biological target: chimpanzee Androgen Receptor (AR), AR (gene 747460) (UniProt O97775); test: NVS_NR_cAR: NovaScreen (NVS) Nuclear Receptor Binding Assay for chimpanzee Androgen Receptor (AR) (AID 2283346);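 also: radioligand displacement from AR measured by scintillation counting in a cell-free assay; a loss of bound radioligand signal versus DMSO counts as binding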
# How it was run: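 Radioligand binding to chimpanzee AR expressed in Sf9/Sf21 cells, cell-free, measured 72 h after dosing by lysate-based scintillation counting. Loss of signal vs DMSO; initial duplicate screen at 25 uM, actives retested in concentration series.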
# [10] = biological target: rat Mineralocorticoid Receptor (MR), Nr3c2 (gene 25672) (UniProt P22199); test: NVS_NR_rMR: NovaScreen (NVS) Nuclear Receptor Binding Assay for rat Mineralocorticoid Receptor (MR) (AID 2283355)
# How it was run: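 Cell-free radioligand binding to mineralocorticoid receptor from adrenalectomized rat brain supernatant, scintillation counting after 24 h. Primary screen in duplicate at 25 uM; actives retested in concentration series. Loss of specific binding versus DMSO.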
# [11] = biological target: human Constitutive Androstane Receptor (CAR), NR1I3 (gene 9970) (UniProt Q14994); test: NVS_NR_hCAR_Antagonist: NovaScreen (NVS) Nuclear Receptor Binding Assay for human Constitutive Androstane Receptor Antagonism (CAR) (AID 2283344)
# How it was run: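 Cell-free TR-FRET binding read 1 h after dosing, antagonist mode; loss of signal versus DMSO baseline. Primary screen in duplicate at a single 25 uM; actives retested in concentration series.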
# NCBI gene 100848466 = test: NVS_NR_bPR: NovaScreen (NVS) Nuclear Receptor Binding Assay for bovine Progextron Receptor (PR) (AID 2283343);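 also: actives lower bound radioligand signal below DMSO meaning displacement of the label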
# How it was run: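 Bovine uterine membrane preparation; radioligand displacement read by scintillation counting 18 h after dosing. Primary screen single concentration, 25 uM, in duplicate; actives followed up in concentration series. Signal loss versus DMSO baseline.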
# [12] = biological target: Retinoic acid receptor alpha (Homo sapiens) (UniProt P10276); test: NVS_NR_hRAR_Antagonist: NovaScreen (NVS) Nuclear Receptor Binding Assay for human Retinoic Acid Alpha Receptor Antagonism (RAR) (AID 2283358)
# How it was run: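 Cell-free TR-FRET binding assay with extracted human RARalpha in antagonist mode, read 2 h after dosing. Loss of signal was fitted relative to DMSO; the primary screen used 25 uM in duplicate, with concentration series on follow-up.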
# [13] = biological target: human Androgen Receptor (AR), AR (gene 367) (UniProt P10275); test: NVS_NR_hAR: NovaScreen (NVS) Nuclear Receptor Binding Assay for human Androgen Receptor (AR) (AID 2283332)
# How it was run: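 LnCAP cell-free extract; radioligand displacement read by scintillation counting after 20 h. Primary screen single concentration 25 uM in duplicate, actives then run as concentration series; loss-of-signal fitted relative to DMSO baseline.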
# [14] = biological target: Androgen Receptor/SRC-1 Co-activator, AR (gene 367) (UniProt P10275); test: OT_AR_ARSRC1_0960: Odyssey Thera (OT) 16-hour HEK293T Protein-Complementation Assay for Androgen Receptor/SRC-1 Co-activator (AID 2283353);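 also: actives raise the signal above DMSO so potency reflects increased AR and SRC-1 complex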
# How it was run: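 HEK293T cells stably expressing AR and SRC-1 fused to split Venus YFP fragments via (Gly4Ser)2 linkers were dosed for 16 h. Nuclear/cytoplasmic fluorescence ratio at 488 nm, ≥400 cells per image, fitted for gain of signal versus DMSO.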
# [15] = biological target: Androgen Receptor/SRC-1 Co-activator, AR (gene 367) (UniProt P10275); test: OT_AR_ARSRC1_0480: Odyssey Thera (OT) 8-hour HEK293T Protein-Complementation Assay for Androgen Receptor/SRC-1 Co-activator (AID 2283354);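 also: hits raise the complementation signal above DMSO so AC50 marks enhancers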
# How it was run: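 HEK293T cells stably expressing AR and SRC-1 fused to Venus YFP fragments, imaged 8 h after dosing. Complementation fluorescence scored as nuclear/cytoplasmic ratio at 488 nm in at least 400 cells per image; gain fitted versus DMSO.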
# [16] = biological target: Bile acid receptor (Homo sapiens) (UniProt Q96RI1); test: NVS_NR_hFXR_Antagonist: NovaScreen (NVS) Nuclear Receptor Binding Assay for human Farnesoid X Receptor Antagonism (FXR) (AID 2283350)
# How it was run: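 Cell-free TR-FRET ligand-binding read-out on human FXR (NR1H4) in antagonist mode, measured 1 h after dosing. Primary screen in duplicate at 25 uM, actives retested in concentration series; signal loss scored versus DMSO.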
# Chain of rat Peripheral-type Benzodiazepine Receptor (PBR), Tspo (gene 24230) (P16257 whole entry, looked up): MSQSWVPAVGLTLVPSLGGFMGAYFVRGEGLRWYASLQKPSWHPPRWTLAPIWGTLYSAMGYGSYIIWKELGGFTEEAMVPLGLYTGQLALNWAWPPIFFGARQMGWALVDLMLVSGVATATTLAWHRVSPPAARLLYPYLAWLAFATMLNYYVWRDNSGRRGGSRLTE
# Chain of chimpanzee Androgen Receptor (AR), AR (gene 747460) (O97775 whole entry, looked up): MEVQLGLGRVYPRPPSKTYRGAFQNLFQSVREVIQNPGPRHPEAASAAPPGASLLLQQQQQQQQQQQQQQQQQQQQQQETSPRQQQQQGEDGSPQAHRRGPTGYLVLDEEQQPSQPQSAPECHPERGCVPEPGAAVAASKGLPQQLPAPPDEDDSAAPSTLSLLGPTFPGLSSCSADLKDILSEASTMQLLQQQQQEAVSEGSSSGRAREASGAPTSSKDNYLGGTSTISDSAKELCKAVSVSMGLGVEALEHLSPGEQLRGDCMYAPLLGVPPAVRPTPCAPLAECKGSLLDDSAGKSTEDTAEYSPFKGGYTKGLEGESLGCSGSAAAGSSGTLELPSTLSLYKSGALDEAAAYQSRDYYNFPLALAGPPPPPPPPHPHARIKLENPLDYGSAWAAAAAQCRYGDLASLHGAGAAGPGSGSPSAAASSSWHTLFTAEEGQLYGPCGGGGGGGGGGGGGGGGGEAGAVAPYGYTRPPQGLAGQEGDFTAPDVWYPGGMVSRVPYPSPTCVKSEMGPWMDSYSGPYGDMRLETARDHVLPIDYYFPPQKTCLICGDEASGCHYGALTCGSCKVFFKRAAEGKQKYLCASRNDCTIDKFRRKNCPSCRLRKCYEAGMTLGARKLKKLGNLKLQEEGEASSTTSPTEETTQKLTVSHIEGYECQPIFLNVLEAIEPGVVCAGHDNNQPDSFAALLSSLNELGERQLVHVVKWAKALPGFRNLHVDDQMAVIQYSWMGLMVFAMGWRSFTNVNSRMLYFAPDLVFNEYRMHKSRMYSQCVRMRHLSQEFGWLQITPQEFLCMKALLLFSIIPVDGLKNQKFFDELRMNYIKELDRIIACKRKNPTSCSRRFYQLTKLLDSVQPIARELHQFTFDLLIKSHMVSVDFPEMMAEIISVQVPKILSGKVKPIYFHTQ
# Chain of Estrogen receptor beta (Homo sapiens) (Q92731 whole entry, looked up, the tested form may be a part): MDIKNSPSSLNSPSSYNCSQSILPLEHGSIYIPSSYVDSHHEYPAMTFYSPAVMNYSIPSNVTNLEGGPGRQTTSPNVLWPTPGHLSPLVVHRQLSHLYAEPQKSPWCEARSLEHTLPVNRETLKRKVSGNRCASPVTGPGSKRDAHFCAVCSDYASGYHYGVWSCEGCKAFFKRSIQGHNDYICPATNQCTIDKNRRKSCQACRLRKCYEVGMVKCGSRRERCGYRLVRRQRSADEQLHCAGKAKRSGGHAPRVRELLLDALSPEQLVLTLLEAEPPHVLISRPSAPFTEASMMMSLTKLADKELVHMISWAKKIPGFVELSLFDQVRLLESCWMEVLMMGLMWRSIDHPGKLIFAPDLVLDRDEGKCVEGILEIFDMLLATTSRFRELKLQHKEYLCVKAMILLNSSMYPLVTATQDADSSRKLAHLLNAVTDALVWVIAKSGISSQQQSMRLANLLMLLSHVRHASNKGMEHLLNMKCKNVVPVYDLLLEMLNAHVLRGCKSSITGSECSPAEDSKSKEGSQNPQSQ
# Chain of Estrogen receptor (Homo sapiens) (P03372 whole entry, looked up, the tested form may be a part): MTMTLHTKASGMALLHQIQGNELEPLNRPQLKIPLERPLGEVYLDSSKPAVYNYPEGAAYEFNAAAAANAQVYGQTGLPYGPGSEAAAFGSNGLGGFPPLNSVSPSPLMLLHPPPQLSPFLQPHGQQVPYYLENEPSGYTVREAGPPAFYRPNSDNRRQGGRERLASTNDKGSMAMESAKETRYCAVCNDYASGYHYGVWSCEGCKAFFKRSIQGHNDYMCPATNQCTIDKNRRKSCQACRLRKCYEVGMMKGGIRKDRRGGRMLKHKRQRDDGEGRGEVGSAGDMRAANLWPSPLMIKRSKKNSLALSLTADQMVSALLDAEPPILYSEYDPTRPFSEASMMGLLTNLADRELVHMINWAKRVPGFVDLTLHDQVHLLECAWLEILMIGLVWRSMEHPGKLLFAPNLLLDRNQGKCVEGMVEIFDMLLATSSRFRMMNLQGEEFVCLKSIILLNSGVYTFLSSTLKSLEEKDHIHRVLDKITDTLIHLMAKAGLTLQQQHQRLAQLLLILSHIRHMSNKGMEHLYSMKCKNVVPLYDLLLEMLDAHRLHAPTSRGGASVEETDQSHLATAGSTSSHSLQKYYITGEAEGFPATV
# Chain of bovine Estrogen Receptor (ER), ESR1 (gene 407238) (P49884 whole entry, looked up): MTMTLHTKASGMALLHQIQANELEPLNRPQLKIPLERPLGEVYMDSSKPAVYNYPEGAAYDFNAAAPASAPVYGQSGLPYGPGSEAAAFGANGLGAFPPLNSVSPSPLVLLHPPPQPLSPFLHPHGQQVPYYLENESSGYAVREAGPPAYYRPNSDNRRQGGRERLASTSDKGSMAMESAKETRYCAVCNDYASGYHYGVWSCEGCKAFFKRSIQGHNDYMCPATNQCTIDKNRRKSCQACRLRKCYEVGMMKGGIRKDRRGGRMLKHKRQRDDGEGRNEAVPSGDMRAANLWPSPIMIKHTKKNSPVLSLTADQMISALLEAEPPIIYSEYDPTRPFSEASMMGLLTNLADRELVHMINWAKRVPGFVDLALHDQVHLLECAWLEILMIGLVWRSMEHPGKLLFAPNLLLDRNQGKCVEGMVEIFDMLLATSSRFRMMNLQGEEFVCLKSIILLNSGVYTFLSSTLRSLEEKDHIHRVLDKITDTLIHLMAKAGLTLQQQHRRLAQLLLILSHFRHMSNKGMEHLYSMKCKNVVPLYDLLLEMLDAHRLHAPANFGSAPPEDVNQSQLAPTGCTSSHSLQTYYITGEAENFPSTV
# Chain of human Constitutive Androstane Receptor (CAR), NR1I3 (gene 9970) (Q14994 whole entry, looked up): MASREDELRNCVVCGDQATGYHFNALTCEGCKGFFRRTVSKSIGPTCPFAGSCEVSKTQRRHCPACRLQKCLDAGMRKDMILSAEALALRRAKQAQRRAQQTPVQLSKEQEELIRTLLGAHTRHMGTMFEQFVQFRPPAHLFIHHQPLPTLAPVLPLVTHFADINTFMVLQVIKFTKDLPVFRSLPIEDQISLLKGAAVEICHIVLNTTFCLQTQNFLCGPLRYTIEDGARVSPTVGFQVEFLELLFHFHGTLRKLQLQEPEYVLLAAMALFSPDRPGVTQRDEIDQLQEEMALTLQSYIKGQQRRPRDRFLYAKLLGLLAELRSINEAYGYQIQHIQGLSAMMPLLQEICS
# Chain of Androgen Receptor/SRC-1 Co-activator, AR (gene 367) (P10275 whole entry, looked up, the tested form may be a part): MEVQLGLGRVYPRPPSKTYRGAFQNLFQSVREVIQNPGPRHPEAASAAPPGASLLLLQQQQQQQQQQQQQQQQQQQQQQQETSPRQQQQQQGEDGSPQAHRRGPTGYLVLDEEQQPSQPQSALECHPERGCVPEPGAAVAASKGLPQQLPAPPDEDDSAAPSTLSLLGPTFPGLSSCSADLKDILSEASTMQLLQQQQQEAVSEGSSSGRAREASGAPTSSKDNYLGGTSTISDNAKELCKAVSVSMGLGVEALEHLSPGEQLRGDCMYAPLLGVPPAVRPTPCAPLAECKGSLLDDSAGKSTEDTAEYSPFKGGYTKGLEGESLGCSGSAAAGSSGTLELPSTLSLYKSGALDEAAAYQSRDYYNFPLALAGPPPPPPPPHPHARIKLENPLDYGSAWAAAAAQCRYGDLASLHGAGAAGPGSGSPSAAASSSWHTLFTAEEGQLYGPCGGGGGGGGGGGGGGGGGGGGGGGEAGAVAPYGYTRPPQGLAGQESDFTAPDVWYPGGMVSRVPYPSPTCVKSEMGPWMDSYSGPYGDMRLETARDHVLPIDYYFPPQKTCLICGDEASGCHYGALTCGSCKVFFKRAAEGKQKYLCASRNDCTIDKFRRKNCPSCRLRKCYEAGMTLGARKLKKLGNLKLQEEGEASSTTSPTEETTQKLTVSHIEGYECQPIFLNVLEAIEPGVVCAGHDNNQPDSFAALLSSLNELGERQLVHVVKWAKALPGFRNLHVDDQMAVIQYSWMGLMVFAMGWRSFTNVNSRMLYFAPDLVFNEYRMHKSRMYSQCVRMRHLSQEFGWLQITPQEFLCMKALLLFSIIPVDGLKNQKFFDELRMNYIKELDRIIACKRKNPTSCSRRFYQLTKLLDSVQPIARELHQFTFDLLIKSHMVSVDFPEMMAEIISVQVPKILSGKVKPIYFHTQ
# Chain of Retinoic acid receptor alpha (Homo sapiens) (P10276 whole entry, looked up): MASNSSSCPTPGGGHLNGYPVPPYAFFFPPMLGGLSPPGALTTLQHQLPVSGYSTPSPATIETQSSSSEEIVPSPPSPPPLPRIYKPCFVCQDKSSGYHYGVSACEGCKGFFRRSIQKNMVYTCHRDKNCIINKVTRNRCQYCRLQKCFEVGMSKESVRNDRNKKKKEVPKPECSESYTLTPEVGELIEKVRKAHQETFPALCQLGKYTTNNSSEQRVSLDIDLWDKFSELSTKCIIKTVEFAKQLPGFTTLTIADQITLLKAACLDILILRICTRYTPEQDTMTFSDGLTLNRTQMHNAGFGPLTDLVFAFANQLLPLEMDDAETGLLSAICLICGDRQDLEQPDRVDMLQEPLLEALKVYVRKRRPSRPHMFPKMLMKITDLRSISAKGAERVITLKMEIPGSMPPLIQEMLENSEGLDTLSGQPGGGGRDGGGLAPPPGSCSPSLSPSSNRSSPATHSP
# Chain of Bile acid receptor (Homo sapiens) (Q96RI1 whole entry, looked up): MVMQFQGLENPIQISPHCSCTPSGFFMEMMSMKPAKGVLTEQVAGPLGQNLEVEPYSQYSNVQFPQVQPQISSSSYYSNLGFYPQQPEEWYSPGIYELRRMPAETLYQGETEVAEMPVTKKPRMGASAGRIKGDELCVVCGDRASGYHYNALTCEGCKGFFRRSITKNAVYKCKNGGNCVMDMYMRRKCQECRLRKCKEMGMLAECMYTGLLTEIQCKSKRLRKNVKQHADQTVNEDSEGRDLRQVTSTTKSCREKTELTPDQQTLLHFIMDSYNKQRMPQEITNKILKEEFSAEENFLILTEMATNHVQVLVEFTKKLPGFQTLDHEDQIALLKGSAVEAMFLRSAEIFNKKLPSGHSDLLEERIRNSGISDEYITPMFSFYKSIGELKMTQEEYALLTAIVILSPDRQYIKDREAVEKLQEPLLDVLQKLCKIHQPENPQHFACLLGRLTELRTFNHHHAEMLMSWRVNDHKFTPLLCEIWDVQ
smiles,measurement,setting,value
Nc1nc(N)nc(Cl)n1,outcome,[1],inactive
OCC(c1ccc(Cl)cc1)c1ccc(Cl)cc1,outcome,[2],inactive
Oc1ccc(Cc2ccc(O)cc2)cc1,outcome,[3],inactive
[F][Sn]([c]1ccccc1)([c]1ccccc1)[c]1ccccc1,outcome,[2],inactive
O=c1[nH]c2ccccc2n1C1CCN(CCCC(c2ccc(F)cc2)c2ccc(F)cc2)CC1,outcome,[2],inactive
same,outcome,[3],inactive
CC(C)(COCC1CO1)COCC1CO1 (centres undefined),outcome,[4],inactive
Oc1c(Br)cc(Br)cc1Br,outcome,[2],inactive
same,outcome,[5],inactive
same,outcome,[6],inactive
same,outcome,[7],inactive
same,outcome,[8],inactive
Cc1cc(SCc2sc(-c3ccc(C(F)(F)F)c(F)c3)nc2C)ccc1OCC(=O)O,outcome,[2],inactive
same,outcome,[3],inactive
CCCCCCCCCCCCCCC(Br)C(=O)O (centres undefined),outcome,[3],inactive
c1csc(-c2ccc(-c3cccs3)s2)c1,outcome,[3],inactive
O=c1oc2ccccc2c(O)c1C(CC(O)c1ccc(-c2ccc(Br)cc2)cc1)c1ccccc1 (centres undefined),outcome,[2],inactive
same,outcome,[9],inactive
same,outcome,[10],inactive
CC(C)O.CC(C)O.OCCN(CCO)CCO.OCCN(CCO)CCO.[Ti],AC50,[11],25 µM (active)
O=[N+]([O-])c1c2ccccc2cc2ccccc12,outcome,[3],inactive
CC(C)(C1CCC(O)CC1)C1CCC(O)CC1 (centres undefined),outcome,[2],inactive
CC1(C)[C@H](C(=O)O[C@H](C#N)c2cccc(Oc3ccccc3)c2)[C@@H]1/C=C(\Cl)C(F)(F)F,outcome,[4],inactive
same,outcome,[8],inactive
CCOP(=S)(OCC)OP(=S)(OCC)OCC,AC50,[4],17.8 µM (active)
CCCCCCCCCCCCc1cccc(S(=O)(=O)O)c1,AC50,[4],12.4 µM (active)
same,AC50,NCBI gene 100848466,19.5 µM (active)
same,AC50,[11],17.9 µM (active)
same,AC50,[12],22.5 µM (active)
C#CCOC(=O)/C=C(C)/C=C/CC(C)CCCC(C)C (centres undefined),outcome,[9],inactive
Nc1c(Oc2ccccc2)cc(O)c2c1C(=O)c1ccccc1C2=O,outcome,[13],inactive
same,outcome,[9],inactive
O=C1c2ccccc2C(=O)C1C(=O)C(c1ccccc1)c1ccc(Cl)cc1 (centres undefined),outcome,[4],inactive
same,outcome,[2],inactive
same,AC50,[9],26.4 µM (active)
same,AC50,[3],17.6 µM (active)
same,outcome,[5],inactive
same,outcome,[6],inactive
same,outcome,[14],inactive
same,AC50,[15],30 µM (active)
O=S(=O)(c1ccc(Cl)cc1)c1cc(Cl)c(Cl)cc1Cl,outcome,[2],inactive
O=[N+]([O-])c1ccc(Nc2ccccc2)cc1,outcome,[4],inactive
same,outcome,[3],inactive
Nc1ccc(N)cc1,AC50,[9],25 µM (active)
same,outcome,[8],inactive
CC(C)(C)c1cc([N+](=O)[O-])cc(C(C)(C)C)c1O,outcome,[3],inactive
O=C(O)C1(c2ccc3c(c2)OC[C@H](Cc2ccc(-c4ccccc4)cc2)[C@H]3O)CCCC1,outcome,[16],inactive
CC(C=O)Cc1ccc2c(c1)OCO2 (centres undefined),outcome,[10],inactive
Clc1cccc(Cl)c1Cl,outcome,[12],inactive
